Source: PubChem BioAssay (EPA / NIEHS)
Records with an inconclusive call do not appear. Calls of active or inactive are those of the source. Rule for the calls, unless noted: active = hit-call score of the fitted dose curve at least 0.9, where 1 is the maximum; inactive = score below 0.9.

How the values were obtained:
[1] = ACEA_ER_80hr: ACEA Biosciences xCELLigence Real-Time Cell Analysis on Estrogen Receptor Agonism for Proliferation (AID 2282667; active = hit-call score of the fitted dose curve at least 0.9, where 1 is the maximum); conditions: T47D proliferation, impedance (xCELLigence), 80 h
Procedure, shortened: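 Real-time electrical impedance tracked growth of the human breast line T47D, with the 80 h post-dosing value used. Dosing spanned eight 1:4 steps down from a 100 uM final top concentration, run in duplicate.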

[2] = APR_HepG2_CellCycleArrest_24hr: Apredica 24-hour HepG2 Assay for Cell Cycle Arrest (AID 2282905); conditions: imaging, actives raise or lower the signal;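 note: cell cycle arrest scored as ratio of 2N to 4N nuclear DNA content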
Procedure, shortened: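 HepG2 cells were exposed to compounds at 0.39–200 uM (ten concentrations, duplicate) in 0.5% v/v DMSO for 24 hr. After formaldehyde fixation and Triton permeabilization, Hoechst 33342-stained nuclei were imaged at 20x; DNA content was quantified, with bidirectional fitting against DMSO.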

[3] = APR_HepG2_NuclearSize_24hr: Apredica 24-hour HepG2 Assay for Nuclear Size (AID 2282907); conditions: high-content imaging, actives raise or lower the signal
Procedure, shortened: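 HepG2 human liver cells were exposed for 24 hr to compounds at 0.39–200 uM (ten concentrations, duplicate) in 0.5% v/v DMSO. They were then formaldehyde-fixed, Triton-permeabilized and Hoechst 33342-stained, and nuclear diameter was imaged at 20x. Bidirectional fits were made against DMSO.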

[4] = APR_HepG2_CellLoss_24hr: Apredica 24-hour HepG2 Assay for Cell Loss (AID 2282908); conditions: high-content imaging;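 for AC50: fit in both directions so a hit may be cell loss or gain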
Procedure, shortened: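 Compounds were tested at 0.39–200 uM in duplicate with 0.5% v/v DMSO final. Cells were then fixed in 3.7% formaldehyde, Hoechst 33342 nuclei were imaged at 20x by HCS, and cell number was fitted bidirectionally against DMSO.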

[5] = APR_HepG2_MicrotubuleCSK_24hr: Apredica 24-hour HepG2 Assay for Microtubule CSK Stabilty (AID 2282909); conditions: HepG2 microtubule cytoskeleton imaging, actives raise or lower the signal
Procedure, shortened: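 HepG2 cells exposed 24 h to compounds at 0.39–200 uM (duplicate, 0.5% v/v DMSO final), then fixed, permeabilized and immunostained for alpha-tubulin with Hoechst 33342. Cytoskeleton imaged at 20x; bidirectional fit versus DMSO baseline.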

[6] = APR_HepG2_MitoticArrest_24hr: Apredica 24-hour HepG2 Assay for Mitotic Arrest (AID 2282910); conditions: high-content imaging, actives raise or lower the signal
Procedure, shortened: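 HepG2 cells, 24 h exposure at 0.39-200 uM (10 concentrations, duplicate, 0.5% DMSO). Fixed, stained for phospho-histone H3 with Hoechst; imaged by high-content microscopy, bidirectional fit versus DMSO.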

[7] = APR_HepG2_MitoMembPot_24hr: Apredica 24-hour HepG2 Assay for Mitochondrial Membrane Potential (AID 2282911); conditions: imaging, actives raise or lower the signal
Procedure, shortened: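 Cells are dosed for 24 hr across 0.39 to 200 uM with solvent held at 0.5% DMSO. They are then stained with 250 nM MitoTracker Red CMXRos for 30 min, fixed in 3.7% formaldehyde and imaged.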

[8] = APR_HepG2_MitoMass_24hr: Apredica 24-hour HepG2 Assay for Mitochondrial Mass (AID 2282912); conditions: high-content imaging, actives raise or lower the signal
Procedure, shortened: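 Human HepG2 liver cells were exposed for 24 hr to compounds at 0.39–200 uM (duplicates, 0.5% v/v DMSO final). They were stained live with 250 nM MitoTracker Red CMXRos for 30 min, fixed in 3.7% formaldehyde, and imaged by HCS fluorescence; signals were fitted bidirectionally against DMSO.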

[9] = APR_HepG2_p53Act_24hr: Apredica 24-hour HepG2 Assay for p53 Activation (AID 2282913); conditions: high-content imaging, actives raise or lower the signal;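 note: p53 protein immunofluorescence averaged per cell in HepG2 with Hoechst nuclei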
Procedure, shortened: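 Human HepG2 liver cells; 24 hr cpd treatment, 0.39–200 uM, 0.5% DMSO final. Fixed in 3.7% formaldehyde, permeabilized with 0.5% Triton X-100, stained with anti-p53/Cy5 plus Hoechst 33342. Six images per well at 20x; gain or loss vs DMSO.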

[10] = APR_HepG2_CellCycleArrest_72hr: Apredica 72-hour HepG2 Assay for Cell Cycle Arrest (AID 2282914); conditions: high-content imaging, actives raise or lower the signal
Procedure, shortened: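 Read-out is Hoechst-stained nuclear DNA content measured by automated fluorescence imaging (20x, six images per well), fitted in both directions relative to DMSO. Human HepG2 liver cells received 0.39–200 uM compound for 72 hr at 0.5% v/v DMSO.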

[11] = APR_HepG2_CellLoss_72hr: Apredica 72-hour HepG2 Assay for Cell Loss (AID 2282915); conditions: high-content imaging
Procedure, shortened: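 HepG2 cells exposed 72 h to compound at 0.39–200 uM (10 concentrations, duplicate) in 0.5% DMSO. Fixed with 3.7% formaldehyde and Hoechst 33342-stained. Imaged at 20x; nuclear count gives cell number, fitted bidirectionally versus DMSO.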

[12] = APR_HepG2_P-H2AX_72hr: Apredica 72-hour HepG2 Assay for H2AX Phosphorylation (AID 2282916); conditions: imaging, actives raise or lower the signal;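 note: phospho-histone H2A.x immunostain intensity per cell marking DNA damage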
Procedure, shortened: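 HepG2 human liver cells were exposed for 72 hr to compounds at 0.39–200 uM (10 concentrations, duplicate per plate) in 0.5% v/v DMSO. Fixed, permeabilized cells were immunolabeled for phospho-histone H2A.x with Hoechst 33342 and imaged by HCS fluorescence; bidirectional fit versus DMSO.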

[13] = APR_HepG2_MitoMembPot_72hr: Apredica 72-hour HepG2 Assay for Mitochondrial Membrane Potential (AID 2282917); conditions: imaging, actives raise or lower the signal
Procedure, shortened: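 HepG2 cells dosed 72 hr with compound at 0.39–200 uM in duplicate, 0.5% v/v DMSO final. Mitochondria stained with 250 nM MitoTracker Red CMXRos for 30 min before formaldehyde fixation, imaged by high-content fluorescence; bidirectional fit versus DMSO.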

[14] = APR_HepG2_MitoticArrest_72hr: Apredica 72-hour HepG2 Assay for Mitotic Arrest (AID 2282918); conditions: high-content imaging, actives raise or lower the signal
Procedure, shortened: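 Read-out is phospho-histone H3 immunofluorescence with Hoechst nuclear segmentation, imaged at 20x. Human HepG2 liver cells received ten concentrations (0.39–200 uM, final DMSO 0.5% v/v) for 72 hr before fixation. Gain or loss of signal was fitted relative to DMSO.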

[15] = APR_HepG2_MicrotubuleCSK_72hr: Apredica 72-hour HepG2 Assay for Microtubule CSK Stabilty (AID 2282919); conditions: HepG2 microtubule cytoskeleton, high-content imaging, actives raise or lower the signal
Procedure, shortened: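 HepG2 cells were exposed 72 hr to compound at 0.39–200 uM in duplicate (0.5% DMSO final), then fixed and permeabilized. Alpha-tubulin immunofluorescence was imaged by high-content microscopy, with bidirectional fitting against DMSO and taxol as positive control.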

[16] = APR_HepG2_P-H2AX_24hr: Apredica 24-hour HepG2 Assay for H2AX Phosphorylation (AID 2282920); conditions: high-content imaging, actives raise or lower the signal
Procedure, shortened: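 HepG2, 24 hr, cpd 0.39–200 uM (10 conc, duplicate), DMSO 0.5% v/v final. Fix 3.7% formaldehyde, Triton X-100 permeabilize, anti-phospho-H2A.x 1:200 + Hoechst 2 ug/mL. Imaged, bidirectional fit vs DMSO.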

[17] = APR_HepG2_StressKinase_72hr: Apredica 72-hour HepG2 Assay for Stress Kinase (AID 2282921); conditions: HepG2 stress kinase (phospho-c-Jun) imaging, actives raise or lower the signal
Procedure, shortened: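 Cells were exposed for 72 h to ten concentrations (0.39–200 uM, duplicate) at 0.5% v/v DMSO final, then fixed with 3.7% formaldehyde, permeabilized and immunostained for phospho-c-Jun (Cy3 secondary) with Hoechst nuclear counterstain.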

[18] = APR_HepG2_StressKinase_24hr: Apredica 24-hour HepG2 Assay for Stress Kinase (AID 2282922); conditions: HepG2 stress kinase (phospho-c-Jun) imaging, actives raise or lower the signal
Procedure, shortened: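 HepG2 cells exposed 24 h to 0.39–200 uM compound in duplicate (0.5% v/v DMSO final). Cells fixed in 3.7% formaldehyde, permeabilized and immunostained for phospho-c-Jun; read by high-content fluorescence imaging, fitted bidirectionally against DMSO.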

[19] = APR_HepG2_p53Act_72hr: Apredica 72-hour HepG2 Assay for p53 Activation (AID 2282923); conditions: high-content imaging, actives raise or lower the signal;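 note: average cellular p53 protein immunofluorescence intensity in HepG2 cells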
Procedure, shortened: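 Cells were dosed for 72 hr with compounds at 0.39–200 uM in duplicate (final DMSO 0.5% v/v), then fixed in 3.7% formaldehyde, permeabilized with Triton X-100 and immunostained for p53 (Cy5) with Hoechst 33342 nuclear counterstain.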

[20] = APR_HepG2_MitoMass_72hr: Apredica 72-hour HepG2 Assay for Mitochondrial Mass (AID 2282924); conditions: high-content imaging, actives raise or lower the signal;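 note: MitoTracker Red CMXRos stain intensity per cell imaged as mitochondrial mass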
Procedure, shortened: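 HepG2 cells dosed 72 hr at 0.39–200 uM (0.5% DMSO), in duplicate. MitoTracker Red CMXRos 250 nM loaded 30 min before formaldehyde fixation; high-content fluorescence imaging, bidirectional fit versus DMSO.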

Measured: AC50

COCCOC[C@H](CC1(C(=O)NC2CCC(C(=O)O)CC2)CCCC1)C(=O)Oc1ccc2c(c1)CCC2 (some centres not stated)
inactive: [1] | [2] | [3] | [4] | [5] | [6] | [7] | [8] | [9] | [10] | [11] | [12] | [13] | [14] | [15] | [16] | [17] | [18] | [19] | [20]

C[C@]12C=CC(=O)C=C1CC[C@@H]1[C@@H]2C(=O)C[C@@]2(C)[C@H]1CC[C@]2(O)C(=O)CO
inactive: [2] | [3] | [4] | [5] | [6] | [7] | [8] | [9] | [11] | [12] | [13] | [14] | [15] | [16] | [17] | [18] | [19] | [20]
active: [1] 14.8 µM

NCC1(Cc2noc(=O)[nH]2)CCCCC1
inactive: [1] | [2] | [3] | [4] | [5] | [6] | [7] | [8] | [9] | [10] | [11] | [12] | [13] | [14] | [16] | [17] | [18] | [20]

Oc1ccc2c(c1)OC[C@@H](N1CCC(O)(c3ccc(F)cc3)CC1)[C@H]2O
active: [7] 58.7 µM
inactive: [1] | [2] | [3] | [4] | [5] | [6] | [8] | [9] | [10] | [11] | [12] | [13] | [14] | [15] | [16] | [17] | [18] | [20]

CCCCCCOCCO
inactive: [1] | [2] | [3] | [4] | [5] | [6] | [7] | [8] | [9] | [11] | [12] | [13] | [14] | [15] | [16] | [17] | [18] | [19] | [20]

CCCCCC(=O)O
inactive: [1] | [2] | [3] | [4] | [5] | [6] | [7] | [8] | [9] | [10] | [11] | [12] | [13] | [14] | [15] | [16] | [17] | [18] | [19] | [20]

C=CCOC(=O)c1ccccc1C(=O)OCC=C
inactive: [1] | [2] | [3] | [4] | [5] | [6] | [7] | [8] | [9] | [10] | [11] | [12] | [13] | [14] | [16] | [17] | [18] | [19] | [20]

CC(=O)C(C)=CC1C(C)=CCCC1(C)C (configuration not stated)
inactive: [1] | [2] | [3] | [4] | [5] | [6] | [7] | [8] | [9] | [10] | [11] | [12] | [13] | [14] | [15] | [16] | [17] | [18] | [20]

CCCCCCCCCCCCCCCCCC(=O)O
inactive: [2] | [3] | [4] | [5] | [6] | [7] | [8] | [9] | [11] | [12] | [13] | [15] | [16] | [17] | [18] | [19] | [20]
active: [1] 2.04 µM | [14] 49.9 µM

CC(=O)OC/C=C(\C)CCC=C(C)C
inactive: [1] | [2] | [3] | [4] | [5] | [6] | [7] | [8] | [9] | [10] | [11] | [12] | [13] | [14] | [15] | [16] | [17] | [18] | [19] | [20]

COCCOCCOC
inactive: [1] | [2] | [3] | [4] | [5] | [6] | [7] | [8] | [9] | [10] | [11] | [12] | [13] | [14] | [16] | [17] | [18] | [20]

Nc1ccccc1N
active: [2] 15.8 µM | [4] 12.9 µM | [9] 32.3 µM | [11] 9.57 µM | [12] 38.8 µM | [14] 14.2 µM | [16] 45.8 µM | [17] 59.9 µM | [19] 18.9 µM | [20] 16.2 µM
inactive: [1] | [3] | [5] | [6] | [7] | [8] | [13] | [15] | [18]

COc1cc(S(=O)(=O)O)c(C)cc1N=Nc1c(O)ccc2cc(S(=O)(=O)O)ccc12
active: [7] 100 µM
inactive: [1] | [2] | [3] | [4] | [5] | [6] | [8] | [9] | [10] | [11] | [12] | [13] | [14] | [16] | [17] | [18] | [20]

CCc1c(C(=O)NN2CCCCC2)nn(-c2ccc(Cl)cc2Cl)c1-c1ccc(Br)cc1
inactive: [3] | [7] | [9] | [12] | [18] | [19]
active: [1] 1.69 µM | [2] 27.9 µM | [4] 21.5 µM | [5] 39 µM | [6] 46.8 µM | [8] 47 µM | [10] 14.6 µM | [11] 27.2 µM | [13] 113 µM | [14] 27.7 µM | [15] 30 µM | [16] 70.4 µM | [17] 32.8 µM | [20] 162 µM
